# Assay results as given in publication PMC7862700, “An all-to-all approach to the identification of sequence-specific readers for epigenetic DNA modifications on cytosine”.
# How the values were obtained:
# Assay in all cases: DAPPL (digital affinity profiling via proximity ligation, sequencing); 10 mM Tris-HCl pH 7.5, 50 mM NaCl, 1 mM DTT, 4% glycerol, room temperature, 30 min; GST-TFs on glutathione beads, 16-mer random dsDNA library, 0.1% formaldehyde crosslink after washing; high values mean tight binding
# Details in all cases: protein: recombinant; tags: N-terminal GST; dsDNA, one strand shown
# ERF = target: T1, ERF (Homo sapiens, UniProt P50548 1-548)
# T1 sequence: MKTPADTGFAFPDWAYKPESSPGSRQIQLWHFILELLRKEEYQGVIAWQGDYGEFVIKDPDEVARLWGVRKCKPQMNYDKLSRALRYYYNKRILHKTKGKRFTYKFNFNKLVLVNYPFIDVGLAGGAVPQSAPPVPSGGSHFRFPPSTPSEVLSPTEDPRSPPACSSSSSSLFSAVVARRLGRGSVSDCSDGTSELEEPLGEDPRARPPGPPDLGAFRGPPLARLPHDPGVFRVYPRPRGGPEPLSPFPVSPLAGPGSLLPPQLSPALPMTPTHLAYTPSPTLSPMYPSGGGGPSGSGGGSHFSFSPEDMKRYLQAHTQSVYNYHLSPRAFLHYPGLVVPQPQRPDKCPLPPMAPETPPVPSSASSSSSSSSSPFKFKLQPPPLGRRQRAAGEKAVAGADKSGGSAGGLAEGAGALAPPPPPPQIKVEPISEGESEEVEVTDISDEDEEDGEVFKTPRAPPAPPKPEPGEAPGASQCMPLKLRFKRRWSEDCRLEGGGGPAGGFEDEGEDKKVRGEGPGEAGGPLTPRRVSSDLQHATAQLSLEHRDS
# How it was run: (§1)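 Binding signal is defined as a hexamer's read frequency for one factor over its frequency for the tag-only sample. To obtain reads, GST-fused human transcription factors were expressed in yeast, captured on glutathione beads, barcoded with DNA and pooled with that sample. Pools met 200 nmole of a 16-mer random double-stranded DNA library in Tris/NaCl/DTT/glycerol buffer for 30 min at room temperature before washing, 0.1% formaldehyde crosslinking, proximity ligation (BsaI/T4 ligase, 1 h, 37 °C), PCR and Illumina NextSeq500 sequencing.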
# ETV3L = target: T2, ETV3L (Homo sapiens, UniProt Q6ZN32 1-361)
# T2 sequence: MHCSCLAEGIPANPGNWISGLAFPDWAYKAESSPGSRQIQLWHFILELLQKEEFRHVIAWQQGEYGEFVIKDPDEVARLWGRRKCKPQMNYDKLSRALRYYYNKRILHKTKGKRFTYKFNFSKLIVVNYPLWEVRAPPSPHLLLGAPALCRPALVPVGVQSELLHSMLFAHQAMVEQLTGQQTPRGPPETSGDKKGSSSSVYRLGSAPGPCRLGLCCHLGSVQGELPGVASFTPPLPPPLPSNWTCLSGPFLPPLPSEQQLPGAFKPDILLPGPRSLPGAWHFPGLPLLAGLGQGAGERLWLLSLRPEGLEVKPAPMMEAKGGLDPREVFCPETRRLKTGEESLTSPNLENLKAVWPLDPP
# How it was run: as §1
# ETS2 = target: T3, ETS2 (Homo sapiens, UniProt P15036 1-469)
# T3 sequence: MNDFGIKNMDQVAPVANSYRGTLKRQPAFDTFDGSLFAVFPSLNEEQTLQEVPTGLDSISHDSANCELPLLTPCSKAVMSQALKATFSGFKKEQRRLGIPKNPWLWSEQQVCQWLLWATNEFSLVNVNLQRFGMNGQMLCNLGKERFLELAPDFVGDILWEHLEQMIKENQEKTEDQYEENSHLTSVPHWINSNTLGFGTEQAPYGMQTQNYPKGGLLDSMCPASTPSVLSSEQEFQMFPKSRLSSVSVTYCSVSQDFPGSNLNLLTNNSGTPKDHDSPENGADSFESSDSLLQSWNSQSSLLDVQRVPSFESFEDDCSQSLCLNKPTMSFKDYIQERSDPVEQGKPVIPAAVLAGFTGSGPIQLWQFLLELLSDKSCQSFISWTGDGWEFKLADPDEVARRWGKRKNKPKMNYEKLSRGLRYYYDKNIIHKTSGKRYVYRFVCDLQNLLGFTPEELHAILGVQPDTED
# How it was run: as §1
# SPDEF = target: T4, SPDEF (Homo sapiens, UniProt O95238 1-335)
# T4 sequence: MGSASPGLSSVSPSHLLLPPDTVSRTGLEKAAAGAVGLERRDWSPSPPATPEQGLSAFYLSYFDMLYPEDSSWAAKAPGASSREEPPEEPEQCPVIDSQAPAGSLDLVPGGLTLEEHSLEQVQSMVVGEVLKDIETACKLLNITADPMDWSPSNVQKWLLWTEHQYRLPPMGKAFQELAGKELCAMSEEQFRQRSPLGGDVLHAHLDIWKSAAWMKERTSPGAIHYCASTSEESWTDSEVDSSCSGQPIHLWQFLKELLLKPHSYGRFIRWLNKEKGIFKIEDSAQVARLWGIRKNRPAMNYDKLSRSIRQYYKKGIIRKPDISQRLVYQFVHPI
# How it was run: as §1
# ETV7 = target: T5, ETV7 (Homo sapiens, UniProt Q9Y603 1-341)
# T5 sequence: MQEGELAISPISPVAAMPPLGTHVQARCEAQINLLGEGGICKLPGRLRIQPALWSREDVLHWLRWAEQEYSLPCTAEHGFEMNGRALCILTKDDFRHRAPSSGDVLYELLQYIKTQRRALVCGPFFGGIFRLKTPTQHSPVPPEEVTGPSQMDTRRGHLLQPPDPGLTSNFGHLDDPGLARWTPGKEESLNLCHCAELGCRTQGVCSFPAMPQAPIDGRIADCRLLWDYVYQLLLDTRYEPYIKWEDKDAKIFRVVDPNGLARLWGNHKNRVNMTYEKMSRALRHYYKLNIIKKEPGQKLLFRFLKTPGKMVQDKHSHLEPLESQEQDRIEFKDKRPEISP
# How it was run: as §1
# ELF5 = target: T6, ELF5 (Homo sapiens, UniProt Q9UKW6-2 1-255)
# T6 sequence: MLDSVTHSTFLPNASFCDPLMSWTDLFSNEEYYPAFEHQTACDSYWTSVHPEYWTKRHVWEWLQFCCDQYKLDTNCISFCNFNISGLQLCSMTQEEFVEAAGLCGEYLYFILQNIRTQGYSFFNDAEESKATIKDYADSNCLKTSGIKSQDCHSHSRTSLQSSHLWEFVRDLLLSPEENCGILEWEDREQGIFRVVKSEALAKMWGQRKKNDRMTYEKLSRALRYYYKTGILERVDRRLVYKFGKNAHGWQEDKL
# How it was run: as §1
# ETV3 = target: T7, ETV3 (Homo sapiens, UniProt P41162-2 1-143)
# T7 sequence: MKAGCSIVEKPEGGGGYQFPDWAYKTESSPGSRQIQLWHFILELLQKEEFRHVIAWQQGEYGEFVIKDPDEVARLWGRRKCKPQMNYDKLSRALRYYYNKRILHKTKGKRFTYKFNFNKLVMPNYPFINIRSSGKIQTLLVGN
# How it was run: as §1
# ETV6 = ETV6 (Homo sapiens, UniProt P41212 1-452)
# How it was run: as §1
# Chain of ETV6 (P41212 whole entry): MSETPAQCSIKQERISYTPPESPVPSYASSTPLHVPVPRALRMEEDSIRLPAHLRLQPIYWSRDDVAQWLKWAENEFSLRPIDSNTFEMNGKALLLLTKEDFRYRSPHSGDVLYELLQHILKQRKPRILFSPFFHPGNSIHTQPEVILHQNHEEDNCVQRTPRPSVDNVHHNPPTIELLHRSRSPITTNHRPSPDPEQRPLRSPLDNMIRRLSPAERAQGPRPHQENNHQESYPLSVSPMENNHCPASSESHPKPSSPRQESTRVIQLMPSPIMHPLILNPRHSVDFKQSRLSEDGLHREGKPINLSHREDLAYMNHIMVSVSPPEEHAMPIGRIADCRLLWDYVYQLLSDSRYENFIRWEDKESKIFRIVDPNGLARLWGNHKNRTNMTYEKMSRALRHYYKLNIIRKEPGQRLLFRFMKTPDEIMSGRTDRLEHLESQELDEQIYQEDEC
sequence,measurement,setting,value
TATCCT,binding signal,ERF,"1.67 fold enrichment (6-mer frequency, TF over GST control)"
same,binding signal,ETV3L,"1.82 fold enrichment (6-mer frequency, TF over GST control)"
same,binding signal,ETS2,"1.81 fold enrichment (6-mer frequency, TF over GST control)"
same,binding signal,SPDEF,"2.67 fold enrichment (6-mer frequency, TF over GST control)"
same,binding signal,ETV7,"1.67 fold enrichment (6-mer frequency, TF over GST control)"
same,binding signal,ELF5,"2.65 fold enrichment (6-mer frequency, TF over GST control)"
same,binding signal,ETV3,"1.8 fold enrichment (6-mer frequency, TF over GST control)"
same,binding signal,ETV6,"1.82 fold enrichment (6-mer frequency, TF over GST control)"
AATAGC,binding signal,ERF,"1.25 fold enrichment (6-mer frequency, TF over GST control)"
same,binding signal,ETV3L,"1.03 fold enrichment (6-mer frequency, TF over GST control)"
same,binding signal,ETS2,"1.15 fold enrichment (6-mer frequency, TF over GST control)"
same,binding signal,SPDEF,"1.1 fold enrichment (6-mer frequency, TF over GST control)"
same,binding signal,ETV7,"1.19 fold enrichment (6-mer frequency, TF over GST control)"
same,binding signal,ELF5,"1.16 fold enrichment (6-mer frequency, TF over GST control)"
same,binding signal,ETV3,"1.23 fold enrichment (6-mer frequency, TF over GST control)"
same,binding signal,ETV6,"1.1 fold enrichment (6-mer frequency, TF over GST control)"
ATGGTA,binding signal,ERF,"1.38 fold enrichment (6-mer frequency, TF over GST control)"
same,binding signal,ETV3L,"1.35 fold enrichment (6-mer frequency, TF over GST control)"
same,binding signal,ETS2,"1.37 fold enrichment (6-mer frequency, TF over GST control)"
same,binding signal,SPDEF,"1.31 fold enrichment (6-mer frequency, TF over GST control)"
same,binding signal,ETV7,"1.48 fold enrichment (6-mer frequency, TF over GST control)"
same,binding signal,ELF5,"1.39 fold enrichment (6-mer frequency, TF over GST control)"
same,binding signal,ETV3,"1.35 fold enrichment (6-mer frequency, TF over GST control)"
same,binding signal,ETV6,"1.31 fold enrichment (6-mer frequency, TF over GST control)"
CGTTCT,binding signal,ERF,"1.46 fold enrichment (6-mer frequency, TF over GST control)"
same,binding signal,ETV3L,"1.51 fold enrichment (6-mer frequency, TF over GST control)"
same,binding signal,ETS2,"1.37 fold enrichment (6-mer frequency, TF over GST control)"
same,binding signal,SPDEF,"1.44 fold enrichment (6-mer frequency, TF over GST control)"
same,binding signal,ETV7,"1.56 fold enrichment (6-mer frequency, TF over GST control)"
same,binding signal,ELF5,"1.44 fold enrichment (6-mer frequency, TF over GST control)"
same,binding signal,ETV3,"1.37 fold enrichment (6-mer frequency, TF over GST control)"
same,binding signal,ETV6,"1.47 fold enrichment (6-mer frequency, TF over GST control)"
TTTTTC,binding signal,ERF,"1.16 fold enrichment (6-mer frequency, TF over GST control)"
same,binding signal,ETV3L,"1.34 fold enrichment (6-mer frequency, TF over GST control)"
same,binding signal,ETS2,"1.17 fold enrichment (6-mer frequency, TF over GST control)"
same,binding signal,SPDEF,"1.21 fold enrichment (6-mer frequency, TF over GST control)"
same,binding signal,ETV7,"1.23 fold enrichment (6-mer frequency, TF over GST control)"
same,binding signal,ELF5,"1.37 fold enrichment (6-mer frequency, TF over GST control)"
same,binding signal,ETV3,"1.25 fold enrichment (6-mer frequency, TF over GST control)"
same,binding signal,ETV6,"1.15 fold enrichment (6-mer frequency, TF over GST control)"
GCTAAT,binding signal,ERF,"1.23 fold enrichment (6-mer frequency, TF over GST control)"
same,binding signal,ETV3L,"1.13 fold enrichment (6-mer frequency, TF over GST control)"
same,binding signal,ETS2,"1.24 fold enrichment (6-mer frequency, TF over GST control)"
same,binding signal,SPDEF,"1.03 fold enrichment (6-mer frequency, TF over GST control)"
same,binding signal,ETV7,"1.23 fold enrichment (6-mer frequency, TF over GST control)"
same,binding signal,ELF5,"1.07 fold enrichment (6-mer frequency, TF over GST control)"
same,binding signal,ETV3,"1.2 fold enrichment (6-mer frequency, TF over GST control)"
same,binding signal,ETV6,"1.17 fold enrichment (6-mer frequency, TF over GST control)"
TCTGAT,binding signal,ERF,"1.22 fold enrichment (6-mer frequency, TF over GST control)"
same,binding signal,ETV3L,"1.29 fold enrichment (6-mer frequency, TF over GST control)"
same,binding signal,ETS2,"1.29 fold enrichment (6-mer frequency, TF over GST control)"
same,binding signal,SPDEF,"1.22 fold enrichment (6-mer frequency, TF over GST control)"
same,binding signal,ETV7,"1.23 fold enrichment (6-mer frequency, TF over GST control)"
same,binding signal,ELF5,"1.19 fold enrichment (6-mer frequency, TF over GST control)"
same,binding signal,ETV3,"1.21 fold enrichment (6-mer frequency, TF over GST control)"
same,binding signal,ETV6,"1.19 fold enrichment (6-mer frequency, TF over GST control)"
AAATCA,binding signal,ERF,"1.23 fold enrichment (6-mer frequency, TF over GST control)"
same,binding signal,ETV3L,"1.27 fold enrichment (6-mer frequency, TF over GST control)"
same,binding signal,ETS2,"1.22 fold enrichment (6-mer frequency, TF over GST control)"
same,binding signal,SPDEF,"1.12 fold enrichment (6-mer frequency, TF over GST control)"
same,binding signal,ETV7,"1.16 fold enrichment (6-mer frequency, TF over GST control)"
same,binding signal,ELF5,"1.22 fold enrichment (6-mer frequency, TF over GST control)"
same,binding signal,ETV3,"1.17 fold enrichment (6-mer frequency, TF over GST control)"
same,binding signal,ETV6,"1.21 fold enrichment (6-mer frequency, TF over GST control)"
